Where “and” joins values, the source holds several entries; their conditions need not be identical. Equal entries are not always repeated. Some structures have more than one record in an assay (separate samples or runs), and their calls can disagree. Calls of active or inactive are those of the source. Rule for the calls: active = hit-call score of the fitted dose curve at least 0.9, where 1 is the maximum; inactive = score below 0.9.

The nature of one assay: CCTE_Shafer_MEA_dev_burst_duration_mean: CCTE's Neural Network Formation Assay for Mean Burst Duration, Shafer Lab (AID 2284045).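 For AC50: curve fitted for loss meaning shorter burst duration than DMSO.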 A digest of the protocol:
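Read-out: average first-to-last-spike interval within single-electrode bursts, averaged over bursting electrodes per well, then summarised as area under the curve across days 5, 7, 9 and 12. Developing rat cortical networks were exposed from day 0.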
For `COP(=O)(OC)OC(Br)C(Cl)(Cl)Br` (stereo not given), the concentration at half-maximal activity (AC50) is 12.8 µM (active) and the compound was called inactive.

For `CCOP(=S)(OCC)Oc1ccc([N+](=O)[O-])cc1`, the call was inactive.

On to `CCOP(=O)(NC(C)C)Oc1ccc(SC)c(C)c1` (stereo not given), for which the AC50 is 17.3 µM (active) and the compound was classed as inactive.

Turning to `CCCSP(=O)(OCC)Oc1ccc(Br)cc1Cl` (stereo not given), the call was inactive.

Take `CON=C(C(=O)OC)c1ccccc1CON=C(C)c1cccc(C(F)(F)F)c1`: the AC50 is 674 nM (active) and 995 nM (active).

As for `CC(Oc1cccc(Cl)c1)C(=O)O` (stereo not given), the outcome was inactive.

For the compound `CCOP(=S)(OCC)Oc1cc(C)nc(C(C)C)n1`, the compound was called inactive.

`CCCSP(=O)(OCC)SCCC`: the compound was classed as inactive.

Turning to `CCOP(=O)(OCC)Oc1cc(C)nc(C(C)C)n1`, the outcome was inactive.

Take `CCOP(=S)(OCC)OC(Cl)C(Cl)(Cl)Cl` (stereo not given): the AC50 was 23.4 µM (active) and the compound was classed as inactive.

Regarding `S=C1NCCN1`, the compound was classed as inactive.

Regarding `CCOP(=O)(SC(C)CC)N1CCSC1=O` (stereo not given), the outcome was inactive.

Regarding `CCCCSP(=O)(SCCCC)SCCCC`, the compound was called inactive.

The next assay can be described thus: CCTE_Shafer_MEA_dev_interburst_interval_mean: CCTE's Neural Network Formation Assay for Mean Interburst Interval, Shafer Lab (AID 2284046).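 Note: well-mean interburst interval of bursting electrodes as AUC over four recording days; curve fitted for decrease in interburst interval relative to DMSO.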 A digest of the protocol:
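Network formation assay in primary rat cortical cultures, exposed from DIV 0 to 12. Mean interburst interval per well, integrated as AUC over four recordings.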
Turning to `COP(=O)(OC)OC(Br)C(Cl)(Cl)Br` (stereo not given), the AC50 is 8.78 µM (active) and 10.1 µM (active).

As for `CCOP(=S)(OCC)Oc1ccc([N+](=O)[O-])cc1`, the call was inactive.

Turning to `CCOP(=O)(NC(C)C)Oc1ccc(SC)c(C)c1` (stereo not given), the AC50 is 31.5 µM (active) and the call was inactive.

Consider `CCCSP(=O)(OCC)Oc1ccc(Br)cc1Cl` (stereo not given), for which the result was inactive.

Consider `CON=C(C(=O)OC)c1ccccc1CON=C(C)c1cccc(C(F)(F)F)c1`, for which the AC50 is 1.32 µM (active) and 798 nM (active).

Turning to `CC(Oc1cccc(Cl)c1)C(=O)O` (stereo not given), the result was inactive.

On to `CCOP(=S)(OCC)Oc1cc(C)nc(C(C)C)n1`, for which the outcome was inactive.

On to `CCCSP(=O)(OCC)SCCC`, for which the compound was classed as inactive.

`CCOP(=O)(OCC)Oc1cc(C)nc(C(C)C)n1`: the call was inactive.

On to `CCOP(=S)(OCC)OC(Cl)C(Cl)(Cl)Cl` (stereo not given), for which the concentration at half-maximal activity (AC50) was 50 µM (active) and 13.7 µM (active).

Consider `S=C1NCCN1`, for which the call was inactive.

`CCOP(=O)(SC(C)CC)N1CCSC1=O` (stereo not given): the compound was called inactive.

Turning to `CCCCSP(=O)(SCCCC)SCCCC`, the AC50 was 63.3 µM (active) and 49.9 µM (active).

Another assay is described as follows: CCTE_Shafer_MEA_dev_inter_network_spike_interval_mean: CCTE's Neural Network Formation Assay for Mean Inter-network Spike Interval, Shafer Lab (AID 2284047).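 For AC50: potency for a decrease in mean inter-network spike interval below DMSO.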 A digest of the protocol: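 Compound was given at plating to primary rat cortical neurons and renewed with full medium changes on DIV 5 and 9. Extracellular activity was recorded on days 5, 7, 9, 12; AUC values were fitted for loss relative to DMSO control.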
With `COP(=O)(OC)OC(Br)C(Cl)(Cl)Br` (stereo not given), the AC50 was 2.15 µM (active) and the call was inactive.

In the case of `CCOP(=S)(OCC)Oc1ccc([N+](=O)[O-])cc1`, the compound was classed as inactive.

Take `CCOP(=O)(NC(C)C)Oc1ccc(SC)c(C)c1` (stereo not given): the call was inactive.

As to `CCCSP(=O)(OCC)Oc1ccc(Br)cc1Cl` (stereo not given), the compound was called inactive.

Take `CON=C(C(=O)OC)c1ccccc1CON=C(C)c1cccc(C(F)(F)F)c1`: the half-maximal activity concentration (AC50) is 969 nM (active) and 1.72 µM (active).

As for `CC(Oc1cccc(Cl)c1)C(=O)O` (stereo not given), the call was inactive.

As for `CCOP(=S)(OCC)Oc1cc(C)nc(C(C)C)n1`, the result was inactive.

Take `CCCSP(=O)(OCC)SCCC`: the compound was called inactive.

Turning to `CCOP(=O)(OCC)Oc1cc(C)nc(C(C)C)n1`, the compound was called inactive.

As for `CCOP(=S)(OCC)OC(Cl)C(Cl)(Cl)Cl` (stereo not given), the AC50 is 13.1 µM (active) and the outcome was inactive.

In the case of `S=C1NCCN1`, the compound was called inactive.

Take `CCOP(=O)(SC(C)CC)N1CCSC1=O` (stereo not given): the compound was called inactive.

Turning to `CCCCSP(=O)(SCCCC)SCCCC`, the compound was called inactive.

These data come from PubChem BioAssay (EPA / NIEHS).
